Compound activity: PubChem BioAssay, National Center for Advancing Translational Sciences (NCATS)
Vaccinia mCherry: inhibitors of vaccinia virus infection (mCherry reporter signal); Vaccinia virus mCherry reporter infection, fluorescence; Potency, µM (highest dose often 36.5 µM), without a hit: at the top dose activity change, negative = inhibition, hits mostly inhibitors; hit rate 0.63% among 310,000; calls by dose curve; tested in A549 cells; further: on the % scale 0 is the no-effect control and ±100 the full control effect; nearly all actives have a fitted effect of over 35% in size
Pf growth 48h: inhibits P. falciparum growth in the first generation, 48 h. P. falciparum luciferase growth in erythrocytes, 48 h. Potency, µM (highest dose often 28.7 µM), for inactives: at the highest dose activity change, negative = inhibition, usual class: inhibitors. hit rate 5.9% among 310,000; further: on the % scale 0 is the no-effect control and ±100 the full control effect
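Firefly luciferase activity from engineered P. falciparum reports growth; inhibitors lower the luminescent signal. Cultures contained 2% hematocrit erythrocytes at 0.1% final parasitemia.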
NS1 inh: blocks influenza NS1 protein function. Potency, µM (doses to about 46.1 µM), for the others: top-dose activity, positive = more growth. hit rate 0.4% among 270,000; calls by dose curve; further: actives are rising curves; nearly all actives have a fitted effect of over 50% in size
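In this qHTS, NS1 from influenza A is expressed in budding yeast, where it slows growth. Cells are switched from glucose to 2% galactose medium (pH 6.0, -URA), treated with compound, and growth recovery is read at OD600.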
Pf growth 96h: P. falciparum growth inhibition at 96 hour, primary screen for plastid delayed-death inhibitors | AID 504834 | hit rate 6.9% among 320,000 | Potency, µM (top dose mostly 28.7 µM), without a hit: top-dose activity change, negative = inhibition, usual class: inhibitors | P. falciparum luciferase reporter growth, 96 h; further: on the % scale 0 is the no-effect control and ±100 the full control effect
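Delayed-death screen, second-generation endpoint: infected erythrocytes, 2% hematocrit, 0.05% parasitemia final; 96 hours at 37 C, 5% CO2; luciferase detection reagent; luminescence decrease equals reduced growth.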
HCV inh: blocks hepatitis C virus. hit rate 3.4% among 340,000. AID 651820. Huh7.5.1 HCVcc-Cre infection, luciferase reporter, 44 h. Potency, µM (top dose mostly 41.8 µM), for the others: top-dose activity change, negative = inhibition, hits mostly inhibitors; further: on the % scale 0 is the no-effect control and ±100 the full control effect
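Luciferase read-out (15 sec integration) after a 15 min room-temperature substrate step quantifies HCVcc-Cre infection. Cells, 1,000 per well, had compound added 4 h post-plating, then virus at ~0.5 moi, and were cultured 44 h.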
VACV Venus inh: vaccinia inhibition (Venus reporter); Vaccinia virus Venus reporter expression, fluorescence; Potency, µM (doses to about 36.5 µM), for inactives: at the highest dose activity change, negative = inhibition, most hits filed as inhibitors; hit rate 0.46% among 330,000; calls by dose curve; tested in A549 cells; further: on the % scale 0 is the no-effect control and ±100 the full control effect; nearly all actives have a fitted effect of over 30% in size
An asterisk follows results filed as active. Only some compounds are listed: those with a hit (about 11% of all), similar ones and a draw of the others. Unless noted, the call rests on the fitted dose curve; in most records, active means well fitted inhibition curve with a large enough effect; inconclusive means small, poorly fitted or top-dose-only effect, or another doubt; inactive means no such curve, though single readings can be large or run the other way. Potency means the concentration at half of the fitted maximal effect.

C/C(=N/NS(=O)(=O)c1ccc(C)cc1)c1c[nH]c2ccccc12 was read as Vaccinia mCherry -12%, Pf growth 48h 0%, NS1 inh -7%, Pf growth 96h 1.3µM*, HCV inh 6% and VACV Venus inh -14%.
CCCCOc1ccc(S(=O)(=O)N2CCN(c3ccc(N4CCN(CC)CC4)nn3)CC2)cc1 was read as Vaccinia mCherry -2%, Pf growth 48h 12µM*, Pf growth 96h inconclusive, HCV inh inconclusive and VACV Venus inh -20%.
`O=c1c2cc(Br)ccc2nc(-c2cccc(C(F)(F)F)c2)n1O` gave Vaccinia mCherry inconclusive, Pf growth 48h inconclusive, NS1 inh -125%, Pf growth 96h inconclusive, HCV inh inconclusive and VACV Venus inh -28%.
CC(C)N(Cc1ccccc1)C(=O)/C=C/c1ccccc1[N+](=O)[O-] was read as Vaccinia mCherry inconclusive, Pf growth 48h 10µM*, NS1 inh -1%, Pf growth 96h -4%, HCV inh inconclusive and VACV Venus inh -15%.
CSCCC1NC(=O)N(CC(=O)Nc2c(Cl)cc(Cl)cc2Cl)C1=O (stereo not given) was read as Vaccinia mCherry -21%, Pf growth 48h 7%, NS1 inh -1%, Pf growth 96h 8%, HCV inh 19% and VACV Venus inh -12%.
For COc1ccc(C(=O)NC(=S)NNC(=O)c2ccncc2)cc1Br the results were Pf growth 48h 13µM*, Pf growth 96h inconclusive and HCV inh -4%.
For COc1ccc(-c2c(-c3cc(OC)cc(OC)c3)sc3ccc(OC)cc23)cc1 the results were Vaccinia mCherry -6%, HCV inh 0% and VACV Venus inh -8%.
Screening Clc1ccc(Cn2nnc3ccccc32)cc1 returned Vaccinia mCherry -12%, Pf growth 48h 20%, NS1 inh -5%, Pf growth 96h 2%, HCV inh 13% and VACV Venus inh -19%.
Screening N#CCCN(C(=O)COC(=O)c1n[nH]c2ccccc12)c1ccccc1 returned Vaccinia mCherry inactive, HCV inh -3% and VACV Venus inh -7%.
CCN(CC)C(=O)c1oc2ccc(S(=O)(=O)N3CCCCCC3)cc2c1C was read as Vaccinia mCherry -1%, Pf growth 48h inconclusive, NS1 inh -6%, HCV inh 25µM* and VACV Venus inh -16%.
For CC(C)C(=O)Nc1ccc(C(=O)Nc2ccc(S(=O)(=O)N3CCOCC3)cc2)cc1 the results were Pf growth 48h inconclusive, NS1 inh 1%, Pf growth 96h 260% and HCV inh -18%.
Cc1ccccc1-n1c(=O)cc(N2CCN(Cc3ccccc3)CC2)[nH]c1=O was read as Vaccinia mCherry inactive, Pf growth 48h -3%, NS1 inh 5%, Pf growth 96h 4%, HCV inh 11% and VACV Venus inh 3%.
For CC(C)(C)OC(=O)C[C@@H]1C/C=C\C[C@H](CC(=O)N[C@H](CO)Cc2ccccc2)C(=O)N[C@@H](Cc2ccccc2)COC1=O the results were Vaccinia mCherry -28%, HCV inh -2% and VACV Venus inh inconclusive.
COc1ccccc1C1CC(=O)Nc2cc(C)c(C)cc21 (stereo not given) was read as Vaccinia mCherry -9%, Pf growth 48h -21%, NS1 inh 28%, Pf growth 96h 13µM*, HCV inh inconclusive and VACV Venus inh -26%.
Screening O=C(Nc1nccs1)c1cc2c(s1)-c1ccccc1OC2 returned Vaccinia mCherry -7%, NS1 inh -58%, Pf growth 96h -4%, HCV inh inconclusive and VACV Venus inh -19%.
Screening Cc1c(NC(C)C)c(=O)n(-c2ccccc2)n1C returned Vaccinia mCherry -3%, Pf growth 48h 10%, Pf growth 96h 24%, HCV inh 0.56µM* and VACV Venus inh -16%.
For CCN1CCN(S(=O)(=O)c2ccc(Cl)c(C(=O)N(CCc3ccccc3)Cc3ccccc3)c2)CC1 the results were HCV inh 13µM*.
